Rows were chosen to be rich in hits. Some 0.94% of all compounds tested hit in one or more screens of this group.
Vc quorum ag: inducers of Vibrio cholerae quorum light production without autoinducers; AID 588436; activation, % at 18.7 µM; 350,000 compounds, 0.16% hits; V. cholerae BH1578 lux reporter, luminescence, 6 h; in the data active = activation mostly above about 9.7%, no sharp cut-off
PriA SSB inh: blocks PriA binding to SSB C-terminal tail; AlphaScreen SSBct-PriA binding, biotinylated peptide; inhibition, % at 33 µM; 430,000 compounds, 0.6% hits; in the data active = inhibition mostly above about 37%, no sharp cut-off; inactive = mostly below about 20%;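 note: plate controls were negative control peptide for no effect and reference peptide for full effect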
Mtb hypoxia rep: reduces hypoxia-regulated biosensor signal in M. tuberculosis. M. tuberculosis hypoxia-regulated fluorescent reporter, fluorescence. fluorescence inhibition, % (no concentration beside the values). 300,000 compounds, 0.1% hits; in the data active = fluorescence inhibition mostly above about 23%, no sharp cut-off; inactive = mostly below about 17%
MazEF act: MazEF (E. coli) toxin RNase activation. P0AE70. 350,000 compounds, 0.32% hits. activation, % at 20 µM. FAM/BHQ RNA-DNA oligo cleavage fluorescence, 5 h; in the data active = activation above about 50%
Target sequence (P0AE70 whole entry, looked up): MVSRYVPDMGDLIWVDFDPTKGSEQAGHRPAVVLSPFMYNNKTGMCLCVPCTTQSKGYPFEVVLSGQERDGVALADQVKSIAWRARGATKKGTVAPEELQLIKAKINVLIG
Active calls of the source: *; i = inactive; . = no result given; + = active, no number; ! = not confirmed by another sample.

SMILES	Vc quorum ag	PriA SSB inh	Mtb hypoxia rep	MazEF act
COC(=O)c1sc2ncccc2c1OCc1cccc(Cl)c1	0	-9	-1	-2
O=[N+]([O-])c1cccnc1Sc1ccc(Br)cc1	-1	48*	11	5
COc1ccc(Cn2c(SC)nc3c(-c4ccccc4)c[nH]c3c2=O)cc1	.	-11	.	.
CCOC(=O)c1sc(NCc2ccco2)c(-c2nc3ccccc3s2)c1N	i	12	5	0
CC1Cc2ccccc2N1CC(=O)c1c(N)n(Cc2ccccc2)c(=O)n(C)c1=O (stereo not drawn)	0	7	7	12
O=C(Oc1c(Cl)cc(Cl)c2cccnc12)c1cccs1	-6	-39	1	2
O=C(CCc1ccccc1O)NN=Cc1ccc(Sc2cccc3cccnc23)o1	.	94*	5	.
CCCCn1c(=O)[nH]c(=O)c2c1nc(-c1ccc(OC(F)F)c(OC)c1)n2C	0	-6	1	71*
CCOc1ccc(-c2nc(C#N)c(N3CCN(C)CC3)o2)cc1	-7	-6	19	0
COc1nc2c(c(=O)n(Cc3ccccc3)c(=O)n2C)n1C	.	8	.	.
Cc1cc(C(=O)CSc2nncn2C)c(C)n1-c1ccccc1	0	8	12	57*
O=C(CC(NCc1ccccn1)C(=O)O)Nc1ccccc1Cl (stereo not drawn)	i	97*	11	4
COc1cc(-c2nc3ccc(C)cn3c2Nc2ccc3c(c2)OCCO3)ccc1O	i	55*	.	-3
O=C(COC(=O)c1ccc(O)cc1)NC1CCCCCCC1	i	.	.	-5
COc1cc(OC)c(OC)cc1CCC(C)NCCC(c1ccccc1)c1ccccc1 (stereo not drawn)	-1	42*	.	32
CCC(C)Nc1ccc(NC(C)CC)cc1 (stereo not drawn)	0	40*	.	2
O=C(Nc1nnc(-c2ccccc2Cl)o1)C1CC(=O)N(c2ccccc2)C1 (stereo not drawn)	.	46*	.	.
COc1ccc(N=Cc2c(O)n(-c3cccc(C)n3)c(=O)c3ccccc23)c(OC)c1	i	-10	-4	278*
Cc1ccc(NC(=O)NNS(=O)(=O)c2ccc(Br)cc2)cc1	0	-6	.	0
CCCN1CCCc2cc(CCNC(=O)C(=O)NCCc3ccccc3)ccc21	.	44	.	.
CC1=Nc2ccccc2/C1=C\c1nc(-c2ccc(C(F)(F)F)cc2)oc1O	12	9	6	57*
O=C(NCCOc1cc(N2CCCCC2)ncn1)C1CCCO1 (stereo not drawn)	.	-11	.	.
[O-][n+]1c2ccccc2c2n1CCN1CCOC21c1ccc(Cl)cc1 (stereo not drawn)	i	2	66*	1
CC12CCC(O)CC1=CCC1C2CCC2(C)C(C(=O)C[n+]3ccccc3)CCC12 (stereo not drawn)	.	-1	.	.
COC(=O)c1c(NC(=O)/C=C/c2ccco2)sc2c1CCC2	0	-4	4	57*
SMILES	Vc quorum ag	PriA SSB inh	Mtb hypoxia rep	MazEF act
Cn1cc(C(=O)NCC(C)(O)C2CC2)nn1 (stereo not drawn)	.	-6	.	.
COc1cc(C2C(C#N)=C(N)OC3=C2C(=O)CCC3)c([N+](=O)[O-])cc1OC (stereo not drawn)	0	9	3	110*
CCCSc1nc2c(c(=O)[nH]c(=O)n2C)n1Cc1ccc(C)cc1	-12	-20	3	-32
O=C(Nc1nnc(-c2cccs2)o1)C1CC(=O)N(c2ccc(F)cc2)C1 (stereo not drawn)	.	27*!	.	.
O=C1C(=C(I)I)c2ccccc2-c2ccccc21	-1	81*	.	-15
Cc1ccccc1-c1nc(C#N)c(N2CCN(C)CC2)o1	.	27	.	.
Cc1cc(C(=O)N2CC(C(=O)Nc3cccnc3)C2)no1	.	2	.	.
CCOc1ccc2[nH]c3c(N4CCN(c5ccccn5)CC4)ncnc3c2c1	-1	39*	8	4
COc1ccc(-c2cnc(SCC(=O)Nc3ccccc3)n2-c2ccccc2C)cc1	.	44*	.	.
Cc1cccc(NC(=O)Cc2cc(-c3ccc(Cl)cc3)on2)n1	.	-4	.	.
CCCC(C)C(=O)Nc1nc(C)c(-c2csc(Nc3cc(OC)ccc3OC)n2)s1 (stereo not drawn)	i	47*	2	-12
Cc1ccc(O)c(N=Nc2ccc(S(=O)(=O)N3CCCC3)cc2)c1	i	22	12	9
Cc1ccc(/C=C(\NC(=O)c2ccccc2)C(=O)NC(Cc2ccccc2)C(=O)O)cc1 (stereo not drawn)	i	-12	-10	-7
CCOC(=O)c1c(NC(=O)C2COc3ccccc3O2)sc2c1CCN(Cc1ccccc1)C2 (stereo not drawn)	0	9	-12	-18
Cc1cc(=O)n2[nH]c(C)nc2n1	.	-3	.	.
CC(=O)Nc1ccc(S(=O)(=O)NCc2ccsc2)cc1	.	-1	.	.
CCOc1ccc(NC(=O)CSc2nnc(-c3ccccn3)n2N)cc1	i	64*!	10	3
Nc1nc2nc(-c3ccc(OCc4ccccc4)cc3)cc(C(F)(F)F)n2n1	0	-2	3	58*
CCOC(=O)N1CCc2c(sc(NC(=O)c3ccccc3F)c2C(N)=O)C1	.	-16	.	.
CCc1ccc(C2=NN(S(C)(=O)=O)C(c3cccs3)C2)cc1 (stereo not drawn)	i	-16	4	283*
O=C(c1ccc(C(F)(F)F)cc1)N(CCc1cccs1)Cc1ccoc1	.	18	.	.
Cc1ccc(NC(=O)c2ccc(NCCN)c([N+](=O)[O-])c2)cc1	0	10	.	13
CCOC(=O)N1CCN(c2cc(=O)n(-c3ccccc3Cl)c(=O)[nH]2)CC1	0	104*	0	-10
COc1ccc(C=Nn2nnnc2N)cc1OC	.	.	5	.
CS(=O)(=O)Nc1ccc(C2=NN(C(=O)c3ccco3)C(c3ccccc3F)C2)cc1 (stereo not drawn)	-1	7	14	3
SMILES	Vc quorum ag	PriA SSB inh	Mtb hypoxia rep	MazEF act
CCn1c2ccc(OC)cc2c2nc3ccccc3nc21	.	-67	6	18
C#CCOCCOCCOCCNc1nc(N2CCN(C(=O)C(Cc3cc4ccccc4[nH]3)n3cc(C(N)Cc4ccc(O)cc4)nn3)CC2)nc(N2CCN(C(=O)C(Cc3cc4ccccc4[nH]3)n3cc(C(N)Cc4ccc(O)cc4)nn3)CC2)n1 (stereo not drawn)	.	39*	.	-85
CC(Oc1ccccc1)C(=O)Nc1nc(-c2ccccn2)cs1 (stereo not drawn)	i	5	21	-3
Cc1ccccc1CNc1ccc(C(CC(N)=O)NC(=O)c2ccc(Br)cc2)cc1[N+](=O)[O-] (stereo not drawn)	-3	-19	.	81*
O=C(c1ccc(-n2cncn2)nn1)N1CCc2ccccc21	.	12	.	.
COc1cc(C(C)=O)ccc1OCC(=O)N1CCN(c2ccc3nncn3n2)CC1	.	5	.	.
Cc1ccc(Nc2nn(CC(=O)Nc3ccc(C)c(C)c3)c(N)c2S(=O)(=O)c2ccccc2)cc1	.	10	.	.
COCc1nnc(NS(=O)(=O)c2ccc(OC)cc2)s1	i	-8	5	8
O=C(CS(=O)(=O)c1ccc(Cl)s1)Nc1ccccc1C(F)(F)F	.	2	.	.
COc1ccc(NC(=O)c2sc3nc(-c4cccnc4)ccc3c2N)cc1	-1	-4	.	-13
COc1ccc2ccccc2c1C1C=C(c2ccccc2)NC(=S)N1 (stereo not drawn)	.	36*	.	.
NC(=NOC(=O)Cc1ccc([N+](=O)[O-])cc1)c1ccccn1	.	42*	12	.
COc1ccccc1NC(=O)N1CCC(CNC(=O)C(=O)NCc2ccc3c(c2)OCO3)CC1	.	-4	.	.
Nn1c(SC/C=C/c2ccccc2)nnc1-c1ccccn1	0	90*	4	2
COc1ccc(C2CC(c3ccc(Cl)cc3)Nc3nc(NC(=O)c4ccco4)nn32)cc1 (stereo not drawn)	-1	-3	.	160*
Cc1cc2oc(C(=O)N(Cc3ccc(N(C)C)cc3)CC3CCCO3)c(C)c2cc1C (stereo not drawn)	-1	50*	-7	5
CCCOc1ccc(N)cc1N	i	52*	.	5
Oc1cc2c(cc1CN1CCc3ccccc3C1)OCO2	-12	8	5	1
